# Data as given in PubChem BioAssay AID2685 (National Center for Advancing Translational Sciences (NCATS), 2010).
# About 2,100 (0.66%) of roughly 320,000 compounds were called active. Another 53% or so got no clear call; they are omitted. This is one part of a sample in which actives are shown more often than they occur. Calls come from the whole dose curve; as a rule, active = well fitted inhibition curve with a large enough effect in the signal ratio, with a control signal flat (not every such curve was filed as active); inconclusive = small, poorly fitted or top-dose-only effect, or effect the other way, or a change in a side signal; inactive = flat fitted curve, though single readings scatter; the % refers to the signal ratio.
# Assay: qHTS Assay for Lipid Storage Modulators in Drosophila S3 Cells;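 for cell number change: cells counted by Cell Tracker Red CMTPX staining in the red channel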; for lipid storage change, negative = inhibition: % is set by controls: 0 for no effect and ±100 for the full control effect
# Settings: BODIPY lipid droplet fluorescence, 18-24 h, cells fed with added oleic acid; cell number change: measured here: cell count max response; series mostly up to 46.1 µM; lipid storage change, negative = inhibition: at the top concentration
# Text: NIH Molecular Libraries Probe Production Centers Network [MLPCN] NIH Chemical Genomics Center [NCGC] MLPCN Grant: 1 R03 MH085686-01 Assay Submitter (PI): Beller, Mathias; Max-Planck-Institut fur Biophysikalische Chemie NCGC Assay Overview: Storing lipids as a reservoir for energy or the anabolism of elementary metabolites is a common feature of probably all cells and is conserved from bacteria to humans. The universal cellular lipid storage organelle is the so-called lipid storage droplet (LD). Although ubiquitous, LDs share a simple structure composed of a hydrophobic core that harbors the storage lipids, which is shielded by a droplet-specific phospholipid monolayer to which proteins are attached. The current model of LD biogenesis involves an incorporation of the lipid core into the membrane leaflets of the endoplasmic reticulum (ER) followed by a subsequent budding-like maturation of a LD, which ultimately pinches off. Once released, LD volume can increase by localized lipogenesis or fusion of existing droplet. Storage lipids are re-mobilized enzymatically by lipase activity. Lipase regulation in the adipocyte is heavily studied and involves multiple components including catecholamine signaling, the LD-associated proteins Perilipin and comparative gene identification (CGI-58) and at least two lipases named hormone sensitive lipase (HSL) and adipocyte triglyceride lipase (ATGL). LD regulation outside of the adipocyte is poorly understood and only few components are known. However, there is an urgent need to learn more about ectopic fat depots as mislocalized storage of lipids, for example in the liver or muscle, is an eminent health problem associated with insulin resistance or the metabolic syndrome. We developed a laser-scanning cytometer assay to enable 1,536-well screening and combined the results of the small molecules screen with an RNAi database based on lipid storage.
# Triacsin C (Sigma-Aldrich T-4540), an inhibitor of long-chain fatty acyl CoA synthetase that blocks synthesis of triglycerides, was used as a positive control for lipid under-storage. A total of 23 nL of compound solution of different concentrations were transferred to the assay plates using a Kalypsys pin tool equipped with a 1,536-pin array containing 10-nL slotted pins (FP1S10, 0.457-mm diameter, 50.8 mm long; V&P Scientific). One microliter of oleic acid (400 uM) was added, and the plate was lidded with stainless steel rubber gasket lined lids containing pinholes. […] Fluorescence was detected by excitation of the fluorophores with a 488-nm laser on an Acumen Explorer (TTP Lab Tech). The total intensity in channel 2 (500-530 nm) reflected lipid droplet accumulation. Cells were detected using channel 3 (575-640 nm) with 5-um width and 100-um depth filters. The ratio of the number of objects in PMT channel 2 over the number of objects in PMT channel 3 was also calculated. Percent activity was computed relative to an internal control (100% inhibited lipid droplet deposition due to the presence of 20 uM Triacsin C), which was added to 32 wells/plate.
# Potency is the fitted concentration of half-maximal effect.
Compound,outcome,Potency,cell number change [%],"lipid storage change, negative = inhibition"
CCN1CCN(CCNC(=O)c2ccc(CS(=O)c3ccc(Cl)cc3)o2)CC1 (stereo unspecified),inactive,–,–,–
Cc1ccc(CNC(=O)/C=C/C(=O)O)cc1,–,–,15,-3.52% (inactive)
CCCn1c(O)c(N=NC(=O)CNC(=O)c2cccnc2)c2ccccc21,–,–,6.42,22.8% (inactive)
CC(Oc1ccc(C(=O)c2ccccc2)cc1)C(=O)N1CCOCC1 (stereo unspecified),inactive,–,–,–
Cc1noc(C)c1COc1ccc(C(=O)NCCc2ccc(S(N)(=O)=O)cc2)cc1,–,–,9.63,23% (inactive)
Cc1ccc(S(=O)(=O)N2CCC(C(=O)Nc3nnc(C4CCCC4)s3)CC2)cc1,–,–,5.99,5.91% (inactive)
CC(=O)N=c1c(C#N)cc2c(=O)n3cccc(C)c3nc2n1CCCOC(C)C,–,–,13.1,5.07% (inactive)
Cc1cc(C)cc(NC(=O)c2cc3c(=O)n4ccccc4nc3s2)c1,–,6.51 µM (active),-3.42,–
COc1ccc(NC(=O)c2oc3ccccc3c2C)cn1,inactive,–,13.5,–
COc1ccc(-c2csc3ncnc(N4CCN(S(=O)(=O)c5ccccc5C#N)CC4)c23)cc1,–,7.31 µM (active),-21.2,–
CCCOc1ccc(/C=C/c2[nH]c(=O)[nH]c(=O)c2[N+](=O)[O-])cc1OCC,inactive,–,-5.22,–
CCC(C)(C)n1nnnc1C(c1ccccc1)N1CCN(C2CCCC2)CC1 (stereo unspecified),–,–,-10.2,-1.77% (inactive)
COc1cccc(NC(=O)c2oc3ccc(S(=O)(=O)N4CCOCC4)cc3c2C)c1,–,–,4.15,5.07% (inactive)
COC(c1ccccc1)c1nnc(CCC(=O)N2CCCCCCC2)o1 (stereo unspecified),–,–,7.76,11.6% (inactive)
O=C(Oc1ccccc1)c1ccccc1OS(=O)(=O)c1ccccc1,–,0.517 µM (active),–,–
Cc1ccc(S(=O)(=O)N2CCOCC2)cc1NC(=O)COC(=O)c1cnc(Cl)c(Cl)c1,–,–,24.4,15.2% (inactive)
Cc1ccc(-c2nnn(CC(=O)O)n2)cc1,inactive,–,–,–
Cn1c(N2CCOCC2)c(/C=N/OC(=O)c2cccnc2Cl)c2ccccc21,inactive,–,–,–
CCOC(=O)c1[nH]c(C)c(C(=O)NCCCN2CCOCC2)c1C,inactive,–,18.3,–
C/C(=N\NC(=O)c1ccc(-c2ccccc2)cc1)C1C(=O)c2ccccc2C1=O,–,–,2.31,-10.9% (inactive)
Cn1c(=O)c(C(=O)NNC(=O)c2ccc(Br)cc2)c(O)c2ccccc21,–,16.4 µM (active),12.5,–
COc1ccc(C(=O)CC2SC(N)=NC2=O)cc1 (stereo unspecified),–,–,30,16.9% (inactive)
CCO[C@H]1OC(C(=O)N2CCN(Cc3ccccc3)CC2)=C[C@@H](C2CCCCC2)[C@@H]1CCCO,–,20.6 µM (active),-29.1,–
COc1ccc(C2c3[nH]c4ccccc4c3CCN2Cc2cccn2-c2ncccn2)cc1C (stereo unspecified),–,16.4 µM (active),-1.91,–
CNC(=S)N(Cc1cc2ccc(OC)cc2[nH]c1=O)CC1CCCO1 (stereo unspecified),–,–,-8.74,-12.6% (inactive)

Compound,outcome,Potency,cell number change [%],"lipid storage change, negative = inhibition"
COc1ccc(/C=C2\N=C(C)N(c3ccc4ccccc4c3)C2=O)cc1OC,–,5.17 µM (active),14.3,–
Nc1c(C(=O)Nc2ccccc2)sc2nc3c(c(-c4ccco4)c12)CCCC3,–,–,-3.84,12.6% (inactive)
CCCc1c(O)nc(SCC(=O)O)[nH]c1=O,–,–,-0.742,23.9% (inactive)
CCN1C(=O)/C(=C2\SC(N3CCCCC3)=NC2=O)c2ccccc21,–,–,-29.3,-17.1% (inactive)
Cc1cccc(NC(=O)NNC(=O)c2ccc(C)c([N+](=O)[O-])c2)c1,–,–,11.9,10.7% (inactive)
Cc1ccc(-c2cccc(C3CC=CC4C3C(=O)N(Cc3ccccc3)C4c3ccc(C(F)(F)F)cc3)c2)cc1 (stereo unspecified),–,–,0.818,12.2% (inactive)
COc1cc(OC)c(NC(=O)C(=O)CC(=O)c2ccc(C)cc2C)cc1Cl,–,–,-12.6,-15.5% (inactive)
COc1cc(C2NC(=O)NC(C)=C2C(C)=O)cc(OC)c1OC (stereo unspecified),inactive,–,0.318,–
Cc1ccc(-n2nnnc2SCC(=O)NC2CCCc3ccccc32)c(C)c1 (stereo unspecified),–,–,–,16.2% (inactive)
CCCCCNC(=O)c1ccc2c(=O)n(CC3CCCO3)c(=S)[nH]c2c1 (stereo unspecified),–,–,12.5,3.35% (inactive)
CC(=O)c1cccc(NC(=O)c2ccc(OC3CSC3)cc2)c1,–,–,14.6,-2.44% (inactive)
CC1=NN(C(N)=S)C(=O)C1N=Nc1ccccc1O (stereo unspecified),–,–,-20.1,2.59% (inactive)
CSc1ccc(CCNC(=O)CN2C(=O)CCSc3ccccc32)cc1,–,–,2.42,4.79% (inactive)
O=S(=O)(NCC(c1ccco1)N1CCN(c2ccccc2)CC1)c1ccc(F)cc1 (stereo unspecified),–,–,9.35,8.16% (inactive)
COc1cccc(/C=C/C(=O)OCC(=O)c2c[nH]c3ccccc23)c1,–,9.2 µM (active),-14.3,–
COc1ccc(-c2csc(NC(=O)c3cccc(N4C(=O)CCC4=O)c3)n2)cc1C,inactive,–,-26.1,–
OC(COc1c(F)cc(Br)cc1F)CN1CCc2ccccc2C1 (stereo unspecified),–,–,-1.04,12.2% (inactive)
O=C(CNc1cccc2ccccc12)N/N=C/c1ccc([N+](=O)[O-])cc1,inactive,–,-4.75,–
O=C(NCCCN1CCOCC1)C(=O)NCC1OCCN1S(=O)(=O)c1cc(F)ccc1F (stereo unspecified),–,–,10.3,4.03% (inactive)
O=C(CSc1nnc(-c2ccccc2Cl)o1)N1CCCCC1,inactive,–,–,–
Cc1ccc(CC(=O)N2CCN(c3ccc([N+](=O)[O-])cc3)CC2)cc1,–,7.31 µM (active),10.2,–
Cn1c(CNC(=O)OC(C)(C)C)nnc1SCc1c(Cl)cccc1Cl,inactive,–,-2.58,–
O=C(Nc1ccc(NC(=O)c2ccc(Cl)cc2Cl)cc1)c1ccc2c(c1)OCO2,–,16.4 µM (active),-0.901,–
CCn1c(C)c(C)c2cc(C(=O)NCCN3CCOCC3)ccc21,–,–,-16.2,26.7% (inactive)
